# Assay outcomes from PubChem.
# Hits are enriched below; roughly 4% of the tested compounds scored in any of these assays.
# Mtb UGM inh: M. tuberculosis UGM enzyme inhibitors, primary screen, biochemical, fluorescence polarization, single point; UDP-galactopyranose mutase (Mycobacterium tuberculosis (strain ATCC 25618 / H37Rv)), …; purified UGM, fluorescence polarization probe displacement; inhibition, % at 10 µM; 320,000 compounds, 0.06% hits; AID 504406, 2011; in the data active means inhibition above about 10%, passing the limit was not always enough; inconclusive means no clear call, values can overlap the other calls
# Mtb FBA inh: Mtb FBA enzyme inhibitors, primary screen, biochemical, fluorescence, strain H37Rv; Fructose-bisphosphate aldolase (Mycobacterium tuberculosis (strain ATCC 25618 / H37Rv)), …; purified M. tuberculosis FBA, fluorescence read-out; inhibition, % at 1 µM; 360,000 compounds, 2.3% hits;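 further: 0% = vehicle and 100% = reference inhibitor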
# Target sequence (P9WQA3 whole entry, looked up): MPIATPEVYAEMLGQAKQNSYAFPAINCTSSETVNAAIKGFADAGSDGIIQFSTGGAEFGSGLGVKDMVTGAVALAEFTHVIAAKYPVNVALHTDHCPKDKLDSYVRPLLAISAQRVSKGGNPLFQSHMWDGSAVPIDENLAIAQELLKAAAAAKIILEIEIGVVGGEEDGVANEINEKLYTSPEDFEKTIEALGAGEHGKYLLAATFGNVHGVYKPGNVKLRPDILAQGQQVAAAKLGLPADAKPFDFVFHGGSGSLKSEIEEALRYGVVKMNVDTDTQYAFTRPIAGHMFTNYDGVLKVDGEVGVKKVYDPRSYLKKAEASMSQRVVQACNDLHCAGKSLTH
# RecA splice inh: Mtb RecA intein splicing inhibitors, primary screen, biochemical, fluorescence, HTS | 290,000 compounds, 0.75% hits | Protein RecA (Mycobacterium tuberculosis (strain ATCC 25618 / H37Rv)), P9WHJ3 | cell-free RecA intein splicing | inhibition, % (no concentration beside the values); in the data active means inhibition above about 30%; inconclusive means no clear call, values can overlap the other calls;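 further: 0% = vehicle wells and 100% = reference inhibitor control wells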
# GDH-TPI counter-1: GDH-TPI coupling enzyme inhibitors, primary screen, artefact control for M. tuberculosis FBA inhibitor project, biochemical, absorbance, full deck; inhibition, % at 4.8 µM; AID 588335, 2011; 360,000 compounds, 1.2% hits; GDH-TPI coupled enzyme counterscreen, NADH absorbance; in the data active means inhibition above about 30%;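 further: 0% = DMSO wells and 100% = wells lacking the enzyme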
# Mtb bLac sens: beta-lactam sensitization of Mtb H37Rv, H37Rv. inhibition, % at 25 µM. 330,000 compounds, 0.27% hits. M. tuberculosis H37Rv growth with meropenem, percent inhibition; call rule not given here;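 further: growth measured after seven days incubation then overnight dye step; 0% = bacteria only wells and 100% = bacteria with antibiotic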
# Rv3671c protease: Rv3671c serine protease inhibitors, primary screen, biochemical, fluorescence polarization, M. tuberculosis H37Rv. P9WHR9. inhibition, % at 5.96 µM. 320,000 compounds, 0.048% hits; in the data active means inhibition above about 38%;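 further: extracellular domain of Rv3671c used as enzyme; 0% = enzyme with DMSO and 100% = no enzyme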
# Mtb FBA confirm: M. tuberculosis aldolase blockers, biochemical, fluorescence, strain H37Rv, confirmation; shares compounds with Mtb FBA inh; purified M. tuberculosis FBA, fluorescence read-out; inhibition, % at 1 µM; 5,600 compounds, 78% hits;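 further: 0% = vehicle wells and 100% = reference inhibitor wells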
# GDH-TPI counter-2: GDH-TPI coupling enzyme inhibitors, artefact control for M. tuberculosis FBA inhibitor project, biochemical, fluorescence, high throughput | 5,600 compounds, 81% hits | GDH-TPI coupled enzyme counterscreen | shares compounds with Mtb FBA inh | inhibition, % at 1 µM; in the data active means inhibition above about 10%
# Active calls of the source: *; u = inconclusive; x = not tested or not shown; + = active, no number. Unless noted, no stated cut-off is given here; in the data, active means inhibition above about 27%; inactive means the rest.
SMILES,Mtb UGM inh,Mtb FBA inh,RecA splice inh,GDH-TPI counter-1,Mtb bLac sens,Rv3671c protease,Mtb FBA confirm,GDH-TPI counter-2
CCOC(=O)C1CCN(C(=O)COC(=O)/C=C/c2cccc(OC)c2OC)CC1,1,-1,x,14,-5,-5,x,x
O=C1C(=O)c2cccc3cccc1c23,-2,-1,25,-4,-4,-26,x,x
COc1ccc(CNc2oc(-c3ccccc3)nc2C#N)cc1,6,92*,7,18,u,-4,95*,73*
O=C1c2c(O)cc(O)cc2O[C@H](c2ccc(O)cc2)[C@H]1O,0,0,-4,18,1,2,x,x
Cc1ccc2[nH]c3c(=O)n(Cc4ccncc4)cnc3c2c1,0,29*,-2,-2,-14,2,+,182*
Cn1nc([N+](=O)[O-])nc1Sc1cccc2cccnc12,0,2,0,1,4,0,x,x
COC(CNc1ncnc2sc(-c3ccccc3)cc12)OC,0,25,-1,11,21,-7,x,x
Cc1cccc(NC(=O)C(=O)NCC2CCCN2S(=O)(=O)c2ccccc2)c1 (centres undefined),1,-3,2,9,-7,-4,x,x
C[C@H](CO)N1C[C@H](C)[C@@H](CN(C)S(=O)(=O)c2ccc3c(c2)OCCCO3)OCc2cn(nn2)CCCC1=O,x,0,x,-3,x,x,x,x
Cc1cc(C(=O)NCC(c2ccco2)N(C)C)ccc1[N+](=O)[O-] (centres undefined),1,-1,-2,-2,-3,3,x,x
Cc1cc(C(=O)CN2CCN(CC(=O)Nc3ccc(F)cc3)CC2)c(C)n1C1CC1,-1,0,x,15,-4,-4,x,x
CCc1cc(-c2nnn(CCC3COCCO3)c2C(C)(C)O)ccc1-c1cn(CCc2c[nH]c3ccccc23)nn1 (centres undefined),x,-2,x,0,x,x,x,x
CCOc1ccc2oc(C(=O)NCC3CCCO3)c(C)c2c1 (centres undefined),2,22,-2,-8,-3,1,x,x
Cc1cccn2c(=O)c3cc(C(=O)N4CCCCC4C)sc3nc12 (centres undefined),-1,23,x,16,51,-1,x,x
CSc1ccc(C(O)c2ncc(-c3ccccc3Cl)[nH]2)cc1 (centres undefined),x,1,x,9,x,x,x,x
O=C(COC(=O)c1cc(S(=O)(=O)N2CCOCC2)ccc1F)NCc1ccco1,-2,1,1,6,-11,-9,x,x
CCCCCCSc1cc(-c2nc3ccc(C)cn3c2NCCCC)ccc1OC,0,28*,x,18,5,6,139*,107*
COc1ccc(OC)c(NC(=O)c2cccc(NC(=O)c3ccccc3)c2)c1,-3,-5,1,0,-1,-6,x,x
Cc1sc(-c2cccnc2)nc1OC(=O)C1CC1,0,28*,-3,7,-2,-1,+,+
Cc1cccnc1C1=NOC(Cc2ccccc2)C(=O)N1CCOc1ccc(F)cc1 (centres undefined),x,0,x,0,x,x,x,x
Cc1onc(-c2ccccc2)c1C(=O)Nc1nnc(C(C)C)s1,3,-1,-1,1,-6,-6,x,x
CCCCNc1c(-c2ccc(OC)c(SC(C)CC)c2)nc2ccc(C)cn12 (centres undefined),3,41*,x,-2,97,-1,74*,87*
Cc1ccc(S(=O)(=O)N2C[C@H]3C(=O)C[C@@H](c4ccccc4)N(S(=O)(=O)c4ccccc4C)[C@H]3C[C@H]2c2ccccc2)cc1,x,5,x,x,x,x,x,x
O=c1oc(CCCO)cc2ccc(C#Cc3ccsc3)cc12,3,57*,x,1,76,-19,87*,73*
CCn1cc(C2C(C(=O)Nc3cc(C)ccn3)=C(C)NC3=C2C(=O)CC(C)(C)C3)c(C)n1 (centres undefined),2,52*,-20,8,-2,-10,104*,85*
SMILES,Mtb UGM inh,Mtb FBA inh,RecA splice inh,GDH-TPI counter-1,Mtb bLac sens,Rv3671c protease,Mtb FBA confirm,GDH-TPI counter-2
N#CC1=C(N)Oc2c(ccc3cccnc23)C1c1cccnc1 (centres undefined),2,41*,-1,14,-3,7,-1,-9
N#Cc1c(NCCCO)nc(-c2ccccc2)c2c1CCCC2,-1,51*,5,21,-5,-7,58*,36*
CCOC(=O)c1cc2c3ccccc3n(CC)c2nc1N,-1,37*,-2,15,5,0,+,+
CN1c2ccccc2Oc2nnc(Cl)cc21,0,28*,-38,7,-2,5,51*,38*
O=c1[nH]c(=S)n(-c2ccc(Br)cc2)c(O)c1C=Nc1ccc(N2CCOCC2)cc1,-1,-3,-8,16,0,-27,x,x
C#CCN(C[C@H]1[C@H](OC(=O)NCc2ccccc2F)[C@H](OC(=O)NCc2ccccc2F)C[C@H]2C(=O)N(c3ccccc3)C(=O)[C@@H]12)S(=O)(=O)c1ccc(C)cc1,x,2,x,8,x,x,x,x
CCn1nnnc1SCC(=O)N1CCOCC1,1,89*,1,2,-5,-8,+,+
CCOC(=O)COc1nc(-c2ccc(C)cc2)cc(-c2ccco2)c1C#N,-1,1,2,-12,13,-1,x,x
COc1ccc(OC)c(/C=C/C(=O)Oc2ccc(C(C)=O)cc2)c1,1,33*,-4,11,7,-3,132*,107*
C/C(=N/NC(=O)c1sc(NS(=O)(=O)c2ccc(C)cc2)nc1C)c1sc(N)nc1C,-2,66*,0,17,8,0,172*,140*
O=C(O)c1cc(N2CCCC2)ccn1,x,3,x,9,x,x,x,x
CCc1c(C)c2ccc(OC(C)C(=O)NC(Cc3c[nH]c4ccc(O)cc34)C(=O)O)c(C)c2oc1=O (centres undefined),1,43*,1,27,-11,3,x,+
O=C(CCN1C(=O)S/C(=C\c2cccs2)C1=O)Nc1nccs1,-1,-1,-2,-2,-8,8,x,x
CN(C)CCN(C)C1CN(Cc2ccc([N+](=O)[O-])cc2)S(=O)(=O)C1 (centres undefined),x,-2,x,3,x,x,x,x
COc1cccc(C2C3=C(CC(C)(C)CC3=O)Nc3n[nH]c(C)c32)c1 (centres undefined),2,43*,0,13,0,1,161*,131*
Cc1cc(=O)oc2c3c(ccc12)OC/C3=N/N,-3,94*,-2,15,-3,-3,+,+
COc1ccc(C(=O)/C=C/c2cccc(OCc3ccccc3)c2)cc1CSCC(=O)O,0,1,12,17,1,-10,x,x
